Source: PubChem (National Center for Advancing Translational Sciences (NCATS))
The list is not random: actives were taken first. Their share in the collection is about 11%.
AMA1 RON2 block = disrupts binding of P. falciparum AMA1 to RON2. AlphaScreen AMA1-biotinylated RON2 peptide binding. Potency, µM (series often up to 58.2 µM), without a hit: top-dose activity change, negative = inhibition, usual class: inhibitors. 0.2% of 360,000 active;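 note: 0% = vehicle wells and -100% = peptide control; nearly all actives have a fitted effect of over 45% in size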
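AMA1 (3D7) with his tag at 25 nM final met compounds first, then biotinylated RON2 peptide at 25 nM; detection used donor plus acceptor beads, 10 µg/mL apiece, read by AlphaScreen after 30 min at room temperature.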
Sm TGR block = S. mansoni TGR enzyme inhibition. AID 485364. 3% of 360,000 active. Q962Y6. purified TGR, DTNB reduction, TNB absorbance 405 nm. Potency, µM (doses to about 114 µM), for the others: top-dose activity change, negative = inhibition, most hits filed as inhibitors; note: % is set by controls: 0 for no effect and ±100 for the full control effect; nearly all actives have a fitted effect of over 60% in size
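TGR 20 nM + NADPH 100 uM (dispensed conc.), cpd preinc 15 min RT; start with NADPH (500 uM addition) then DTNB (15 mM addition). Kinetic TNB absorbance, 405 nm filter. Four-parameter Hill fit across titration.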
Pf growth 96h = P. falciparum growth inhibition at 96 hours. P. falciparum luciferase reporter growth, 96 h. Potency, µM (top dose mostly 28.7 µM), for the others: top-dose activity change, negative = inhibition, hits mostly inhibitors. 6.9% of 320,000 active; note: % is set by controls: 0 for no effect and ±100 for the full control effect
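Parasite growth measured via integrated firefly luciferase reporter in P. falciparum. Infected erythrocytes at 2% hematocrit, 0.05% parasitemia final were treated 96 hours at 37 C under 5% CO2, and luminescence was read.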
Pf growth 48h = P. falciparum growth inhibition at 48 hours (one generation) | P. falciparum luciferase growth in erythrocytes, 48 h | Potency, µM (highest dose often 28.7 µM), for the others: at the top dose activity change, negative = inhibition, most hits filed as inhibitors | 5.9% of 310,000 active; note: % is set by controls: 0 for no effect and ±100 for the full control effect
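Growth was read as firefly luciferase luminescence after a 48 h, 37 C, 5% CO2 exposure of compounds to reporter-bearing P. falciparum cultures (0.1% parasitemia, 2% hematocrit final) in Albumax-supplemented RPMI 1640.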
NS1 inh = inhibitors of influenza NS1 protein function; AID 2326; Potency, µM (highest dose often 46.1 µM), without a hit: at the highest dose activity, positive = more growth; 0.4% of 270,000 active; calls by dose curve; note: actives are rising curves; nearly all actives have a fitted effect of over 50% in size
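Compounds were scored for reversing the slow growth caused by influenza A NS1 in S. cerevisiae, measured by optical density at 600 nm. Assay medium contained 2% galactose at pH 6.0; NS1-free yeast of the same strain were the positive control.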
Active calls of the source: *; ? = inconclusive; . = not tested or not shown; [ ] = another dose, or the depositor's remark. Unless noted, calls come from the whole dose curve; as a rule, active = well fitted curve in the direction sought with a large enough effect; inconclusive = small, poorly fitted or top-dose-only effect, or another doubt; inactive = no such curve, though single readings can be large; an effect the other way counts as inactive or inconclusive. Potency is the fitted concentration of half-maximal effect.

SMILES	AMA1 RON2 block	Sm TGR block	Pf growth 96h	Pf growth 48h	NS1 inh
Cc1sc(NC(=O)/C=C/c2ccco2)c(C(=O)O)c1C	19.3%	39.8µM*	188.6%	?	-49.1%
CN(Cc1ccccc1)C(=O)CN1C(=O)NC2(CCCCCCC2)C1=O	-4.2%	7.8%	?	9.28µM*	.
CCn1ncc(CNC(=O)CCCSc2nc(-c3ccco3)cc(C(F)(F)F)n2)c1C	-3.3%	39.8µM*	?	11.7µM*	17.1%
COc1ccc(NC(=O)CN(C)C(=O)c2ccccc2Sc2ncnc3sc(C)c(C)c23)cc1	-16.7%	1.9%	?	?	.
CCOC(=O)C1CCCN(C(=O)Cn2cnc3sc(C)c(S(=O)(=O)N4CCOCC4)c3c2=O)C1 (centres undefined)	21.4%	0.9%	6.0%	-10.1%	16.8%
O=c1ccc(S(=O)(=O)N2CCCC2)cn1Cc1ccc(Cl)cc1Cl	-24.0%	-22.7%	?	?	.
CCSc1nc2c([nH]c3ccccc32)c(=O)n1C	1.3%	?	-21.8%	.	2.6%
COc1cccc(C(C)(O)c2nc(-c3ccc(F)cc3OC)cs2)c1 (centres undefined)	0.9%	.	.	.	.
COc1cccc(CNC(=O)c2ccc3c(c2)nnn3C2CCCC2)c1	.	5.8%	.	.	.
Cc1cc2oc(=O)cc(CN3CCN(C/C=C/c4ccccc4)CC3)c2cc1O	.	-13.6%	.	2.94µM*	-43.8%
COc1ccc(S(=O)(=O)N2CCCCCC2)cc1NC(=O)CN(C)Cc1ccc2c(c1)OCO2	32.0%	-1.6%	?	11.7µM*	.
COc1ccc(N2C(=O)/C(=C/c3cccs3)C(=O)NC2=S)cc1	20.4%	35.5µM*	16.7%	-1.6%	6.7%
N#Cc1ccc(NC(=O)COCc2cc(-c3ccc(F)cc3)on2)cc1	.	5.2%	.	.	.
CCN(CC)CCNC(=O)c1ccc(NC(=O)c2cccc(S(=O)(=O)N3CCCCCC3)c2)cc1	12.8%	.	.	.	.
CCOc1ccc(OCCC(=O)NNC(=O)c2ccccc2Cl)cc1	34.1%	-2.7%	6.8%	-7.2%	.
Cc1ccc(S(=O)(=O)Nc2ccc(Nc3ccccc3)cc2)cc1	-12.9%	-23.6%	?	-34.2%	-81.4%
C/C=C/C=C\C(=O)Nc1cccc(C2=NOC3(C2)C[C@@H](C(N)=O)N(C(=O)c2cc([N+](=O)[O-])cc([N+](=O)[O-])c2C)C3)c1 (some centres undefined)	-0.2%	2.82µM*	?	?	-3.3%
CCOC(=O)C(C)n1cnc2c(nnn2-c2ccc(C)cc2)c1=O (centres undefined)	0.0%	8.0%	7.38µM*	.	-3.5%
COc1ccccc1-c1sc2ccccc2c1-c1ccccc1OC	-10.5%	4.1%	2.62µM*	13.1µM*	.
CCOC(=O)C1(CCOC)CCN(Cc2ccncc2)CC1	-9.8%	-1.9%	-2.8%	-0.7%	1.0%
Cc1ccccc1NC(=O)c1c(C)oc2ccc(O)c(CN3CCN(C)CC3)c12	.	10.3%	.	.	.
O=C(c1nc2ccc(Cl)cn2c1CN1CCC(CO)CC1)N1CCc2ccccc2C1	4.9%	7.1%	?	19.2%	18.7%
COc1ccccc1CNS(=O)(=O)c1cnc(N)nc1	.	0.3%	.	.	.
CC(C)c1ccc(NC(=O)C(c2ccccc2)N2CCN(C(=O)c3ccco3)CC2)cc1 (centres undefined)	-20.1%	-8.7%	?	9.28µM*	-73.6%
Cc1ccc(NC(=O)Cc2n[nH]c(=O)c3ccccc23)cc1S(=O)(=O)N1CCCCCC1	8.3%[11.6 µM]	1.7%	?	?	.
SMILES	AMA1 RON2 block	Sm TGR block	Pf growth 96h	Pf growth 48h	NS1 inh
O=C(NCCc1ccc(C(F)(F)F)cc1)c1ccc(Cl)nc1	-10.6%	14.0%	-22.6%	?	-6.8%
CCc1cc2c(CN3CCN(CCO)CC3)cc(=O)oc2cc1O	23.8%	3.2%	?	13.1µM*	-0.7%
CN(C)S(=O)(=O)N1CCC(Oc2ccc(C(=O)NC3Cc4ccccc4C3)cc2)CC1	-1.6%	3.9%	?	?	?
Cc1cccc(OCC(=O)Nc2ccc(Cl)c(-c3nc4ccccc4[nH]3)c2)c1	.	-1.8%	.	.	.
NC(CCc1ccccc1)c1csc(NC(=O)Nc2ccccc2Oc2ccccc2)n1 (centres undefined)	65.4%	.	.	.	.
CC(C)CCNC(=O)[C@H](CC(C)C)NC(=O)[C@H]1O[C@@H]1C(=O)O	.	-19.1%	2.08µM*	3.7µM*	2.2%
